Cycloheximide cs: affects cycloheximide protein synthesis inhibition readout, counter-screen | cell reporter, cycloheximide protein synthesis inhibition counterscreen | max response, % | hit rate 12% among 300,000; in the data active = max response mostly above about 13%, no sharp cut-off; inactive = mostly below about 14%; also: read at 38.3 µM for the half of the compounds with a filed dose
Pf growth 48h: inhibits P. falciparum growth in the first generation, 48 h; Potency, µM (highest dose often 28.7 µM), hits mostly inhibitors; P. falciparum luciferase growth in erythrocytes, 48 h; hit rate 5.9% among 310,000
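Cell-based growth assay: transgenic P. falciparum expressing firefly luciferase, cultured in red cells within RPMI 1640 containing 0.5% w/v Albumax, 24 mM bicarbonate and gentamycin. A drop in luciferase activity indicates inhibition.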
Pf growth 96h: P. falciparum growth inhibition at 96 hour, primary screen for plastid delayed-death inhibitors; P. falciparum luciferase reporter growth, 96 h; Potency, µM (series often up to 28.7 µM), hits mostly inhibitors; hit rate 6.9% among 320,000; AID 504834
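Compounds incubated with erythrocytes infected by luciferase-expressing P. falciparum (2% hematocrit, 0.05% parasitemia final) for 96 hours, 37 C in 5% CO2. Growth inhibition scored as decreased luciferase luminescence.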
HCMV inh: human cytomegalovirus inhibition. HFF cells, HCMV-luciferase reporter, 72 h; active compounds read low. activity change, negative = inhibition, % at 57.5 µM. hit rate 4.5% among 410,000; in the data active = activity change below about -60%; inconclusive = no clear call, values can overlap the other calls; inactive = above about -39%
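Cell-based, HFFs, 1000 cells/well, 16 h 37C; cpds in DMSO + HCMV-luc, MOI 1 PFU/cell; 72 h 37C; OneGlo luminescence after 5 min RT; norm. to buffer vs Salinomycin 10uM.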
Shiga toxin inh: inhibitors of Shiga toxin in Vero cells; AID 2315; hit rate 9.2% among 290,000; inhibition, % at 38.7 µM; Vero cells, Shiga toxin protein synthesis inhibition reporter; in the data active = inhibition mostly above about 28%, no sharp cut-off; inactive = mostly below about 43%
A number is an active result; - = inactive; ? = inconclusive; . = not tested or not shown; + = active, no number. Only some compounds are listed: those with a hit (about 20% of all), similar ones and a draw of the others. Unless noted, calls follow the shape of the dose curve; as a rule, active = well fitted inhibition curve with a large enough effect; inconclusive = small, poorly fitted or top-dose-only effect, or another doubt; inactive = no such curve, though single readings can be large or run the other way.

SMILES | Cycloheximide cs | Pf growth 48h | Pf growth 96h | HCMV inh | Shiga toxin inh
O=C(O)/C=C/C(=O)Nc1ccc(Cc2ccc(NC(=O)/C=C/C(=O)O)cc2)cc1 | - | - | - | - | -
O=C(NCCNc1ccc([N+](=O)[O-])cc1C(F)(F)F)c1ccccc1 | - | ? | 13µM | ? | -
Cc1nc2ccn(Cc3cccnc3)c(=O)c2cc1C(=O)NCc1ccccc1 | . | . | . | - | .
N#Cc1c(N)nc(N)nc1Nc1ccc(Br)cc1 | 41 | - | - | - | 90
O=C1N(CCCCN2C(=O)C3(OCCO3)c3ccccc32)c2ccccc2C12OCCO2 | - | - | - | - | -
C=CCNC(=S)/N=c1/scc(C)n1C | 19 | - | - | - | -
CC(C)(C)C1CCc2nc(NC(=O)c3ccc([N+](=O)[O-])cc3)sc2C1 (configuration not stated) | . | . | . | -74 | .
Cc1ccc(S(=O)(=O)N2CCN(C(=O)C3CCN(C(=O)c4ccc(F)cc4)CC3)CC2)c(C)c1 | . | 13.1µM | ? | - | .
Cc1ccccc1-c1cc(C(=O)O)nn1CC1CC(c2cccc([N+](=O)[O-])c2)=NO1 (configuration not stated) | . | - | ? | - | .
Cc1cnc(NC(=O)C(C)(C)n2cc(-c3ccc4c(c3)OCCO4)cn2)s1 | . | . | . | - | .
COc1ccccc1CNC(=O)C(NS(=O)(=O)c1ccc2c(c1)CCN2C(C)=O)C(C)C (configuration not stated) | . | . | . | - | .
N#CCC(=N)N1CCN(c2ccccc2Cl)CC1 | - | - | - | - | +
COc1ccc(-n2c(O)c(C=Nc3ccccc3)c3ccccc3c2=O)cc1 | - | - | - | ? | -
CC(C)(C)C1CCC(=NOC(=O)c2ccc(F)cc2)CC1 (configuration not stated) | - | ? | 10µM | - | -
CN(C)CCNc1ccc(CO)c2oc3ccc(O)cc3c(=O)c12 | . | . | . | -99 | .
COC(=O)C1=C(C)N(CCc2cc(OC)c(OC)c(OC)c2)C(=O)N[C@H]1c1ccccc1 | . | . | . | - | .
Cc1ccc(-c2nc(C#N)c(NCCc3ccccn3)o2)cc1 | 17 | . | - | - | -
O=C(CSc1nnc2ccc(-c3ccc(Br)cc3)nn12)NCC1CCCO1 (configuration not stated) | . | - | ? | - | .
COc1ccc(C)cc1NC(=O)c1nnn(Cc2cccc(C(F)(F)F)c2)c1N | - | - | 13µM | ? | -
C=CCSc1n[nH]c(-c2cccs2)n1 | - | - | - | - | -
CCOC(=O)C1CCN(S(=O)(=O)c2ccc3[nH]c(=O)c(=O)[nH]c3c2)CC1 | - | - | - | - | -
CC(=O)[C@@]1(O)C(C)CC2C3C=C(C)C4=Cc5c(cnn5-c5ccccc5)C[C@]4(C)C3C(O)C[C@@]21C (some centres not stated) | - | 5.22µM | 10.4µM | ? | -
CNC(=O)c1csc(-c2ccncc2)n1 | - | - | - | - | -
NS(=O)(=O)c1ccc(NNC(=O)c2ccc(Br)o2)c([N+](=O)[O-])c1 | . | . | . | - | .
O=C(OCC(=O)N1CCCC1)c1ccccc1OCc1ccccc1 | 21 | - | - | - | -
SMILES | Cycloheximide cs | Pf growth 48h | Pf growth 96h | HCMV inh | Shiga toxin inh
O=C1/C(=C/N(C(=O)c2ccco2)c2ccc(Br)cc2)Sc2ccccc21 | 37 | - | - | . | -
Cc1ccc(C(C[N+](=O)[O-])c2c(-c3ccccc3O)[nH][nH]c2=O)cc1 (configuration not stated) | - | - | - | -74.7 | -
Cc1cccc(-n2ccc(=O)c(C(=O)Nc3ccc(S(=O)(=O)N4CCOCC4)cc3)n2)c1 | - | - | 12µM | - | -
Cc1ccc(-n2c3c(cc(C(=O)Nc4cccc(Cl)c4)c2=O)C(=O)CC(C)(C)C3)cc1 | . | . | . | - | .
COC(=O)c1ccc(C(=O)NC(=S)Nc2nc3c(s2)CC(C)CC3)cc1 (configuration not stated) | 27 | - | - | - | -
CC1CCN(S(=O)(=O)c2ccc3c(c2)N(CC(=O)O)C(=O)CO3)CC1 | . | . | . | - | .
Cc1ccc(NC(=O)CCc2c(C)nn(-c3ccc(N4CCOCC4)nn3)c2C)cc1 | 23 | - | ? | - | -
Cc1ccccc1OCCn1c(=O)sc2ccccc21 | - | 13µM | - | - | -
CCOC(=O)C1CCN(C(=O)CSCc2nc(-c3ccc(OCC)cc3)oc2C)CC1 | 15 | ? | - | - | -
COC(=O)c1cc2c(s1)-c1ccc(OC)cc1CC2 | 55 | - | - | - | 115
O=C(c1ccccc1)N1CCN(c2ccc([N+](=O)[O-])c(NCc3cccnc3)c2)CC1 | - | 9.3µM | ? | - | -
CC(C)Cc1nnc(NC(=O)C2CCN(C(=O)c3ccc(Cl)cc3)CC2)s1 | . | - | ? | - | .
Cc1cnc(C(=O)Nc2ccccc2-n2cccc2)cn1 | - | - | 12µM | - | -
COc1ccc(N/C=C(/C(C)=O)c2ccccc2)cc1 | - | - | - | - | -
CCc1cc2c(=O)n(CC(=O)NCCc3ccc(OC)c(OC)c3)cnc2s1 | - | - | ? | - | -
COCCCNc1nccc2[nH]c(-c3cccc(C)c3)nc12 | . | . | . | - | .
COc1ccc(N2CCN(C3CCCN(C(=O)CSC)C3)CC2)cc1 (configuration not stated) | - | - | - | ? | .
Cc1nc2ccccc2nc1OCC(=O)Nc1cc(C(F)(F)F)ccc1N1CCOCC1 | - | 12µM | - | - | -
COc1ccc(Br)cc1CNC(=O)CN1CCSc2ccccc21 | . | . | . | - | .
CCOc1ccc(N(Cc2ccc(OC)c(OC)c2)C(=O)c2ccco2)cc1 | - | 12µM | - | - | -
O=C(Nc1ccccc1C(=O)O)c1ccc2ccccc2n1 | 30.3 | - | - | - | 124.4
Cc1ccccc1-c1nc(CN2CCC(C(=O)O)CC2)c(C)o1 | - | . | ? | - | -
Cc1ccc(C(=O)NCCS(=O)(=O)N2CCN(c3ccccc3F)CC2)cc1[N+](=O)[O-] | - | - | - | - | -
CCOC(=O)N1CCN(C(=O)CN(c2cc(C)ccc2OC)S(=O)(=O)c2ccc(C)cc2)CC1 | . | . | . | - | .
c1ccc(CSc2cc3ccccc3[nH]2)cc1 | . | . | . | - | .
SMILES | Cycloheximide cs | Pf growth 48h | Pf growth 96h | HCMV inh | Shiga toxin inh
COc1cc(-c2nc3cnccn3c2NC(C)(C)CC(C)(C)C)ccc1O | - | ? | ? | ? | .
CCOC(=O)C1(Cc2ccccc2)CCN(Cc2cccc3nccnc23)CC1 | - | - | - | - | -
Cn1nnnc1SCC(=O)Nc1nc2c(s1)CCCC2 | 42 | . | - | - | 70
O=C(Nc1ccc(Br)cc1)c1cc(-c2ccc3c(c2)OCO3)on1 | 13 | - | ? | -60 | -
Cc1ccc2nc(-c3cccc(N)c3)[nH]c2c1 | 17 | - | - | - | 33
Cc1ccc(-n2nc3c(N4CCC(C(=O)NCc5ccccc5Cl)CC4)nnc(C)c3c2C)cc1 | . | . | . | - | .
COc1ccc(NC(=O)c2ccc3c(c2)n(C)c(=O)n3C)cc1 | - | - | ? | - | -
Cc1cccc(-n2c(/C=C/c3c(C)[nH]c4ccccc34)nc3ccccc3c2=O)c1 | . | . | . | - | .
Cc1cccc(NC(=O)Nc2cccc(C)n2)n1 | 20 | - | ? | - | 86
CC(=O)c1cc(CN2CCN(C3CCN(C(C)C)CC3)C(CCO)C2)cs1 (configuration not stated) | - | - | ? | - | -
Cc1nc2ccccn2c1C(=O)/C=C/c1cccc([N+](=O)[O-])c1 | - | ? | ? | -101 | -
Cc1ccnc(N/C=C/C(=O)c2ccc(Br)cc2)c1 | 49 | - | - | - | 110

From PubChem
